HT1080-NT tox: qHTS for induction of synthetic lethality in tumor cells producing 2HG: qHTS for the HT-1080-NT fibrosarcoma cell line; HT-1080-NT fibrosarcoma viability, CellTiter-Glo ATP luminescence, 48 h; Potency, µM (doses to about 46.1 µM), most hits filed as cytotoxic; actives 1.6% (n = 360,000); AID 686970, 2013;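 note: NT is the 2HG producing partner of a matched IDH1 knockdown line; nearly all actives have a fitted effect of over 55% in size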
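Viability of the 2HG-overproducing fibrosarcoma line after 48 hours of compound exposure at 37 degrees C was determined by luminescence with CellTiter-Glo, and concentration-effect curves were then fitted and categorized.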
TDP1 cell noCPT: qHTS for Inhibitors of human tyrosyl-DNA phosphodiesterase 1 (TDP1): qHTS in cells in absence of CPT; DT40 Tdp1-/- hTDP1 cells, no CPT, ATP luminescence, 48 h; Potency, µM (series often up to 46.2 µM), actives largely listed as inhibitors; actives 15% (n = 420,000); AID 686978, 2013; note: nearly all actives have a fitted effect of over 55% in size
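Luminescent ATP content (CellTiter-Glo) served as the growth readout. Knockout chicken DT40 cells expressing human TDP1 were exposed to compounds without camptothecin for a minimum 48 hr at 37 °C.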
IL-1B inflam inh: qHTS for Inhibitors of Inflammasome Signaling: IL-1-beta AlphaLISA Primary Screen. actives 4.7% (n = 360,000). THP-1 LPS/ATP IL-1B secretion, AlphaLISA, 16 h; stronger effect = lower value. AID 743279, 2014. activity change, % at 57.5 µM; in the data active = activity change below about -50%; inconclusive = mostly about -30% to -49%
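THP-1 cells pretreated 1 hr with compounds (up to 57.5 uM final), then stimulated with LPS (250 ng/mL final) plus ATP (1.25 mM final); secreted IL-1B measured by AlphaLISA after 16 hr, decreased signal indicating inhibition.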
HT1080 IDH1KD tx: qHTS for induction of synthetic lethality in tumor cells producing 2HG: qHTS for the HT-1080-IDH1KD cell line | HT-1080 IDH1 knockdown viability, ATP luminescence, 48 h | Potency, µM (titrated, usually from 46.1 µM), hits mostly cytotoxic | actives 2% (n = 360,000) | AID 686971, 2013
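Using the IDH1-knockdown HT-1080 line run in the same batch and compound series as the NT line, viability after 48 h at 37 °C was determined by CellTiter-Glo luminescence and expressed as % activity.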
TDP1 cell CPT: qHTS for Inhibitors of human tyrosyl-DNA phosphodiesterase 1 (TDP1): qHTS in cells in presence of CPT; Potency, µM (highest dose often 46.2 µM), most hits filed as inhibitors; chicken DT40 Tdp1-/-;hTDP1 cells + 20 nM CPT, ATP luminescence, 48 h; actives 12% (n = 420,000); note: nearly all actives have a fitted effect of over 55% in size
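Cell growth measured by CellTiter-Glo luminescence after a minimum 48 h, 37 C compound exposure with 20 nM CPT in Tdp1-knockout DT40 cells stably expressing hTDP1, seeded 400/well; qHTS titration format.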
ELG1 DNA repair: qHTS screen for small molecules that inhibit ELG1-dependent DNA repair in human embryonic kidney (HEK293T) cells expressing luciferase-tagged ELG1 | actives 2.3% (n = 330,000) | Potency, µM (titrated, usually from 46.1 µM), usual class: inhibitors | HEK293T ELG1-luciferase reporter, luminescence, 16 h; DNA damage induced by 5-fluorouridine; note: nearly all actives have a fitted effect of over 55% in size
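Quantitative HTS, concentration-response format. 2,000 cells/well co-treated with 5-fluorouridine and compound, 16 hr in 5% CO2 at 37 °C; ONE-Glo luminescence read after 30 min.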
A number is an active result; – = inactive; ? = inconclusive; · = no result given; [ ] = another dose, or the depositor's remark. A selection: hits, their analogues and other compounds. The true share with any hit is near 19%. Unless noted, calls come from the whole dose curve; as a rule, active = well fitted curve in the direction sought with a large enough effect; inconclusive = small, poorly fitted or top-dose-only effect, or another doubt; inactive = no such curve, though single readings can be large; an effect the other way counts as inactive or inconclusive.

SMILES | HT1080-NT tox | TDP1 cell noCPT | IL-1B inflam inh | HT1080 IDH1KD tx | TDP1 cell CPT | ELG1 DNA repair
Cc1ccsc1C(=O)Nc1ccc(O)c(-c2nc3ccccc3s2)c1 | – | – | – | – | ? | –
CCn1c(SCC(=O)N(C)CC(=O)Nc2cccc(OC)c2)nnc1-c1ccco1 | – | – | – | – | – | –
Cc1ccc2c(c1)c1c(n2CC(O)CN2CCCCC2C)CCCC1 (stereo not drawn) | 18µM | ? | – | ? | ? | –
Brc1ccc(-n2cnc(-c3ccccc3)c2)cc1 | – | ? | – | – | ? | ?
CCn1cc2nc(SCc3ccccc3F)n(Cc3ccc(C)cc3)c(=O)c2n1 | · | 11.6µM | · | · | 20.6µM | ·
O=C(C[n+]1cc(Br)cc2ccccc21)c1ccc(Br)cc1 | – | ? | -66 | – | ? | –
CCN1CCN(C(c2ccc(F)cc2)c2sc3nc(-c4ccco4)nn3c2O)CC1 (stereo not drawn) | · | ? | · | · | – | ·
Cc1cc(C)nc(NS(=O)(=O)c2ccccc2)n1 | – | – | – | – | – | –
COc1ccccc1N1CCN(C(=O)c2[nH]c(C(F)(F)F)nc2-c2ccccc2)CC1 | 1.3µM | 5.8µM | – | 0.82µM | 6.5µM | ·
C(=Nc1ccc(/C=C/c2ccnc3ccccc23)cc1)c1cccs1 | · | 13µM | · | · | ? | ·
CCNC(=O)c1nn(-c2ccccc2C)nc1CO | · | – | · | · | – | ·
COc1ccc(NC(=O)CSc2nc3c(oc4ccccc43)c(=O)n2Cc2ccco2)cc1Cl | · | 20.6µM | · | · | ? | ·
Cn1c(=N)n(CC(=O)c2ccccc2)c2ccccc21 | – | 18µM | – | – | ? | ?
CCc1ccccc1NC(=O)N1CCN(Cc2nc3ccc(C)cc3o2)CC1 | · | – | · | · | – | ·
O=C(CSc1ncc2c(n1)-c1ccccc1N(Cc1ccc(F)cc1)S2(=O)=O)NCc1ccccc1 | · | – | · | · | – | ·
S=C(Nc1ccc(Cl)c(Cl)c1)N1CCCC1 | – | – | – | – | – | –
O=C(O)c1ccc(S(=O)(=O)/N=C2\C=C(Nc3ccccc3F)C(=O)c3ccccc32)cc1 | ? | – | -96.9 | 8.2µM | – | ?
COc1ccc(Br)cc1CNC(=O)CCC(=O)N1CCSc2ccccc21 | – | 21µM | – | – | ? | –
CC(C)CN(C(=O)COC(=O)c1cccc2ccccc12)c1c(N)n(Cc2ccccc2)c(=O)[nH]c1=O | – | 16µM | – | – | ? | ?
O=C(N/N=C/c1ccc2c(c1)OCO2)c1ccc(NC(=O)c2ccccc2Cl)cc1 | ? | ? | – | ? | – | 13µM
O=C(Nc1cccc(F)c1)N1CC[C@@]2(CCCN(C(=O)c3ccco3)C2)C1 | · | – | · | · | – | ·
CCOC(=O)C1(Cc2ccccc2C)CCCN(C(=O)c2sccc2C)C1 (stereo not drawn) | – | ? | – | – | 18µM | –
COCc1c(C(=O)N/N=C/c2ccncc2)nnn1-c1nonc1N | – | – | – | – | – | –
CCOC(=O)c1cnc2c(C)cc(C)cc2c1NCCCN1CCOCC1 | – | ? | -70.8 | – | ? | ?
COc1ccc(N2CCN(C(=O)c3oc4ccccc4c3C)CC2)cc1 | – | ? | – | – | – | –
SMILES | HT1080-NT tox | TDP1 cell noCPT | IL-1B inflam inh | HT1080 IDH1KD tx | TDP1 cell CPT | ELG1 DNA repair
COc1ccc(-c2csc(NC(=O)CSCC(=O)Nc3cc(C)on3)n2)cc1 | – | 23µM | – | – | ? | –
O=C(CNC(=O)c1ccc2c(c1)OCO2)N/N=C/c1cccc([N+](=O)[O-])c1 | – | – | – | – | – | –
CN(C)/C=C/C(=O)c1ccc(Br)cc1 | – | – | – | – | – | ?
Clc1ccc(Cn2ncc3c(N4CCN(c5ccccc5)CC4)ncnc32)cc1 | ? | 23µM | – | – | 23µM | ·
Cc1ccc2nc(CO)[nH]c2c1 | · | – | · | · | – | ·
Cc1cc(NC(=O)Nc2ccccc2F)ccc1Br | – | ? | -50 | – | ? | ?
COC(=O)c1cc(S(=O)(=O)NCc2ccccc2)c[nH]1 | – | – | – | – | – | –
COc1cccc(CNC(=O)Cn2ccc3cc(S(=O)(=O)N4CCCC4)ccc32)c1 | – | ? | – | – | ? | –
Cc1ccc(C(=O)NC(C)c2ccc3c(c2)OCO3)s1 (stereo not drawn) | – | 16µM | – | – | 13µM | –
COC(=O)C(C(C)=O)C1=C/C(=N\S(=O)(=O)c2ccc(C)cc2)c2ccccc2C1=O (stereo not drawn) | ? | 10µM | – | ? | 3.55µM | –
Cc1cc(C)cc(-n2c(SCC(=O)Nc3cccc(F)c3)nc3c([nH]c4ccccc43)c2=O)c1 | · | ? | · | · | – | ·
CC1CCc2c(sc3ncnc(SCC(=O)N(C)C4CCS(=O)(=O)C4)c23)C1 (stereo not drawn) | – | 18µM | – | – | ? | ?
COc1ccc([N+](=O)[O-])cc1NC(=O)C(C)OC(=O)CSC(C)C(=O)Nc1cc(C)on1 (stereo not drawn) | – | – | – | – | – | –
Cc1ccc(NC(=O)CSc2nccn(-c3ccc4c(c3)OCCO4)c2=O)cc1 | – | 18µM | – | – | 23µM | –
COCCCNC(=O)c1ccc(Cn2c(=O)c3ccccc3n(Cc3ccccc3C)c2=O)cc1 | ? | ? | – | 16µM | ? | ?
CNc1nc(N)c([N+](=O)[O-])c(N2CCCCCC2)n1 | – | – | – | – | – | –
Cc1oc2c(c1C(=O)Nc1ccc(Cl)cc1F)C1=NCCN1C=N2 | · | 16µM | · | · | – | ·
CCCCN(CCCC)Cc1ccc(C(=O)NN)o1 | – | – | – | – | – | –
Cc1cc(C)n(CC(=O)Nc2ccc(F)c(F)c2)c(=O)c1C#N | · | – | · | · | – | ·
CC(=O)C(=Cc1ccc(-c2ccccc2)cc1)C(=O)c1ccccc1 | 15µM | ? | -112 | 23µM | 18µM | ·
COc1ccc(N2CCN(C(=O)c3ccc(SC)cc3OC)CC2)cc1 | – | ? | – | – | – | –

High-throughput results deposited in PubChem by National Center for Advancing Translational Sciences (NCATS).
